The values that follow come from PubChem BioAssay AID1259400 (National Center for Advancing Translational Sciences (NCATS), 2018).

Hit rate of the full screen: of about 350,000 compounds, about 2,100 (0.6%) were called active. Another 1% or so got no clear call; they are omitted. The list comes from a sample in which actives are over-represented; it also holds similar structures and randomly drawn compounds. Values without a mark were called inactive.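 Rule for the calls: active = activity change of -60% or lower, but not beyond a set lower limit; inconclusive = change between -60% and -40%, or beyond the set limit; inactive = change above -40%.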
% is set by controls: 0 for no effect and ±100 for the full control effect.

For this test, the target named is Relaxin receptor 1 (Homo sapiens) (UniProt Q9HBX9). In words: qHTS Assay for Antagonists of the Relaxin Receptor RXFP1. The following applies: HEK293-RXFP1, relaxin-stimulated cAMP HTRF, 30 min; at 57.5 µM; active compounds read low. (In qHTS, concentration-response curves come from the screen itself.)
Sequence of Relaxin receptor 1 (Homo sapiens) (Q9HBX9 whole entry, looked up): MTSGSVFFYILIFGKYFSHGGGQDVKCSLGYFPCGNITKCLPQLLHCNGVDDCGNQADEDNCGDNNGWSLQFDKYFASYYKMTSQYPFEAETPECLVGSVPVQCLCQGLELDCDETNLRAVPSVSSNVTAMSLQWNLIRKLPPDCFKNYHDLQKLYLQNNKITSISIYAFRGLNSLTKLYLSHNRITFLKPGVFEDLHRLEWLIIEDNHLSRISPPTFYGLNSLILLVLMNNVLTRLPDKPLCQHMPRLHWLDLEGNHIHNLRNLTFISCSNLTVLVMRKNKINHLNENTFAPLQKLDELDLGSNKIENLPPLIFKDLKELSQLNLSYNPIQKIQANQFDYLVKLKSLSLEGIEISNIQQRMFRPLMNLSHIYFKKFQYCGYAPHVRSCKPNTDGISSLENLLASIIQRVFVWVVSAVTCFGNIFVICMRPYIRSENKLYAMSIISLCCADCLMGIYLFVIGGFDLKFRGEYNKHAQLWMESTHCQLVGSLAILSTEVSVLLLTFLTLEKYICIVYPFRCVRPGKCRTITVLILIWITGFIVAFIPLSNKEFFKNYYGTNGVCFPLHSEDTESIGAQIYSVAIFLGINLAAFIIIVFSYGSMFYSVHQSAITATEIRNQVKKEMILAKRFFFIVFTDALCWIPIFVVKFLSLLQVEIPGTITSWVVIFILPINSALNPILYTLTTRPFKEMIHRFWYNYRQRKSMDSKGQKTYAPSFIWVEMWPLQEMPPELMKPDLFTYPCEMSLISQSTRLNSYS
Regarding `Cc1ccccc1-n1nnc2c(=O)oc3ccccc3c21`, the activity change, negative = inhibition was -91.4% (active). In the case of `COC(=O)c1nn(-c2cccc(Cl)c2)ccc1=O` it was -8.77%; in that of `Cc1nc(SCC(=O)Nc2ccc(C(=O)O)cc2)n[nH]1`, -9%.

Consider `O=C(N/N=C\C1CC=CCC1)c1ccc(Br)o1` (centres undefined), for which the activity change, negative = inhibition was 0.253%. In the case of `COc1cc(OC)c(OC)cc1/C=C/c1nc2ccccc2c(=O)n1-c1ccc(Br)c(C)c1` it was -16.8%. In the case of `COC(=O)C(NC(C)=O)(Nc1nc2c(s1)CCCC2)C(F)(F)F` (centres undefined) it was -2.87%; in that of `O=C(CCl)Nc1ccc(Sc2ccc(NC(=O)CCl)cc2)cc1`, -96.8% (active); in that of `CCOc1ccc(NS(=O)(=O)c2ccc(N)cc2)nn1`, 9.63%.

In the case of `CCN(CC)c1cc(NC2CCCCC2)c2c3c(onc13)-c1ccccc1C2=O`, the activity change, negative = inhibition is -18.9%. In the case of `Cc1nnnn1/C(=C\c1ccccc1)C(=O)OCC(=O)N1CC2(C)CC1CC(C)(C)C2` (centres undefined) it was -62.1% (active); in that of `O=C(C1CCC(Cn2c(=O)c3sccc3n(Cc3ccccc3F)c2=O)CC1)N1CCCCC1` (centres undefined), -8.5%. For `CCN(CC)CCN(C(=O)c1ccc2c(c1)CCCC2)c1nc2c(OC)cccc2s1`, the activity change, negative = inhibition is -18.9%. In the case of `Cc1cc(-c2n[nH]c(=S)n2/N=C/C(Br)=C/c2ccccc2)n[nH]1` it was -5.02%; in that of `CCCC12CN3CC(CCC)(CN(C1)C3c1c[nH]c3ccc(OC)cc13)C2=O` (centres undefined), -18.6%.

In the case of `Cn1c(SCC(=O)N2CCCc3ccccc32)ncc(C(=O)Nc2ccc(F)cc2)c1=O`, the activity change, negative = inhibition was -2.51%. In the case of `CCCc1c2oc(C(=O)O)cc(=O)c2cc2c(=O)cc(C(=O)O)n(CC)c12` it was -5.22%; in that of `Cc1ccc2nc3c(cc(C(=O)NC4CCCCC4)c(=N)n3C(C)C)c(=O)n2c1`, -8.15%. In the case of `OCCN(Cc1ccccc1)Cc1ccc(Cl)cc1` it was -15.6%; in that of `Cc1ccc(N=C2NC(=O)/C(=C/C=C/c3ccco3)S2)cc1C`, -82.4% (active). Regarding `COc1ccc(N2CCN(C(=O)CNC(=O)c3ccc(Br)o3)CC2)cc1`, the activity change, negative = inhibition was -3.36%. In the case of `O=C(Nc1ccccc1)c1nnsc1S(=O)(=O)c1ccc(Cl)cc1` it was -68.7% (active); in that of `COC(=O)c1ccc(NC(=O)c2cnn(-c3ccc(Cl)cc3)c2C2CCN(C(=O)OC(C)(C)C)CC2)cc1`, -12.3%; in that of `O=C(CSc1nnc(-c2ccncc2)o1)Nc1cccc(Cl)c1`, -1.48%. In the case of `O=c1oc2ccccc2c(=O)c2ccccc12` it was 10.6%; in that of `CCOc1ccc(N(CC)S(=O)(=O)N2CCCC(C(=O)NCc3ccc(Cl)cc3)C2)cc1` (centres undefined), -18.5%; in that of `O=C(NNC(=O)c1ccc(-c2ccccc2)cc1)Nc1ccccc1`, -86.2% (active). In the case of `O=C1CSc2ccc(C(=O)NCc3ccccn3)cc2N1` it was 5.23%; in that of `O=C(C[n+]1ccc2c(c1)nnn2-c1ccccc1)c1ccc(Cl)cc1`, -11.1%.

In the case of `Cc1cccc2sc(N(CCCN(C)C)C(=O)CCS(=O)(=O)c3ccccc3)nc12`, the activity change, negative = inhibition is 10.5%.

For the compound `CSc1ccccc1NC(=O)CCS(=O)(=O)c1nc(-c2cccs2)cc(C(F)(F)F)n1`, the activity change, negative = inhibition is 0.767%. In the case of `CC1=C(c2ccc(C)cc2)S(=O)(=O)NC1=NCCCN1CCN(c2cc(C)ccc2C)CC1` it was -13.1%; in that of `O=C(OC12CC3CC(CC(C3)C1)C2)c1ccc(NCc2cc(O)ccc2O)cc1`, -37.9%. In the case of `CCN1CCN(c2cc(C)c3cc(NC(=O)c4cc(Cl)ccc4OC)ccc3n2)CC1` it was -19.5%; in that of `CCOC(=O)c1c(C)[nH]c(CCC(=O)NCCCN2CCN(c3cc(C)ccc3C)CC2)c1C`, -33.7%. As to `COc1ccc(CNC(=O)CCn2cccc2)cc1`, the activity change, negative = inhibition is -6.31%. In the case of `O=C(OCC(O)C(O)COC(=O)c1ccccc1)c1ccccc1` (centres undefined) it was -12.8%. With `CCOC(=O)c1c(NC(=O)CSc2nccc(=O)[nH]2)sc(C)c1C`, the activity change, negative = inhibition is -91.3% (active). In the case of `C=C(C)COc1ccc(-c2ncncc2-c2ccc(OC)cc2)c(O)c1` it was -10.6%; in that of `O=C(COc1ccccc1Cl)Nc1ccc2nc(SCC(=O)N3CCCC3)sc2c1`, 0.0142%; in that of `Cc1ccc(C2C=C(c3ccc(Cl)cc3)Nc3nc(NC(=O)CCC(=O)O)nn32)cc1` (centres undefined), -0.127%. In the case of `OCc1ccc(-c2ccccc2)c(-c2ccccc2)c1` it was -64.5% (active). In the case of `CCN(CC)S(=O)(=O)c1nnc(NC(=O)COc2ccccc2Cl)s1` it was -10.5%.

As for `COc1cc(C(=O)NCc2ccc3c(c2)cc(C)n3C)cc(OC)c1OC`, the activity change, negative = inhibition was 12%. In the case of `CCn1c(CSc2nc(C)cc(C)n2)nnc1SCC(N)=O` it was 13.9%. In the case of `Cc1ccc(Cn2c(=O)n(Cc3nc(-c4ccccc4)no3)c(=O)c3cc4c(cc32)OCO4)cc1` it was 15.5%; in that of `CCc1ccc(NC(=O)C2CCCN2S(=O)(=O)c2ccc3nc(-c4ccccc4)[nH]c3c2)cc1` (centres undefined), -3.72%. In the case of `CC(C)(CCl)C(=O)Nc1ccc(Sc2ccc(F)cc2)cc1` it was -28.2%; in that of `CN1C(=O)c2ccccc2Sc2ccc(NC(=O)Cc3ccc(Cl)cc3)cc21`, -36%; in that of `CCOc1ccc(Nc2ncnc3scc(-c4ccc(OC)cc4)c23)cc1`, -16.5%. Regarding `CCOc1ccc(C(NC(=O)c2cc(OC)c(OC)c(OC)c2)c2cc(Cl)c3cccnc3c2O)cc1` (centres undefined), the activity change, negative = inhibition is -12.8%. As to `COc1ccc(OC)c(CNC(=O)c2c3c(nc4ccccc24)C(=O)N(C2CCCCC2)C3)c1`, the activity change, negative = inhibition was -60.9% (active).

Turning to `O=C(Cn1cc(-c2nnnn2-c2ccc(Cl)cc2)c(=O)c2ccccc21)c1ccccc1`, the activity change, negative = inhibition is -98.5% (active). In the case of `COCCn1c(=S)[nH]c2cc(C(=O)NCCc3ccc(OC)c(OC)c3)ccc2c1=O` it was 2.84%; in that of `CC(C)c1ccc(NC(=O)Cn2nnc(C(=O)NCCc3ccccc3)c2N)cc1`, 7.65%; in that of `O=S(=O)(NCCS(=O)(=O)N1CCN(c2ccccc2)CC1)c1ccc(Cl)cc1`, -36.9%.

`CC1(C)CC(=O)C=C(N2CCOCC2)C1`: the activity change, negative = inhibition is -12.6%. Regarding `CCN(C(=O)CN1C(=O)/C(=C/c2ccc(F)cc2)SC1=S)C1CCS(=O)(=O)C1` (centres undefined), the activity change, negative = inhibition was 5.31%. Turning to `COc1ccc(OC)c(CNC(=O)C2CCCN(c3nc4ccccc4o3)C2)c1` (centres undefined), the activity change, negative = inhibition was 24.2%.

`CC(=O)OC1=C(C(C)=O)N(Cc2ccccc2)S(=O)(=O)c2ccccc21`: the activity change, negative = inhibition is -3.88%.

For `COc1ccc(NC(=O)N2CCCC(c3nc(-c4ccc(F)cc4)no3)C2)cc1` (centres undefined), the activity change, negative = inhibition is 2.56%. For `Cc1ccc(Cl)cc1N1CCN(C(=O)c2cnc3c(-c4ccc(F)cc4)c(C)nn3c2C)CC1`, the activity change, negative = inhibition is -19.1%.

`COC(=O)/C=C(/C)N`: the activity change, negative = inhibition was 5.99%.

For `C#CCOc1ccc(/C=C2/C(=O)NN(c3ccccc3)C2=O)cc1OC`, the activity change, negative = inhibition was -66.6% (active).

With `Cc1[nH]c2ccccc2c1C(=O)COC(=O)c1c(-c2ccccc2)noc1C`, the activity change, negative = inhibition is -27.9%. In the case of `CCOC(=O)N1CCc2c(sc(NCc3cccc(F)c3)c2C(=O)Nc2ccccc2OCC)C1` it was -69.1% (active). In the case of `CC(O)COc1ccccc1` (centres undefined) it was 1.89%. On to `O=C(CSc1nccn1C1CCCC1)Nc1cc(C(F)(F)F)ccc1Cl`, for which the activity change, negative = inhibition is -72.3% (active). In the case of `CN(C)c1cccc(C(=O)Nc2nc3ccc(S(=O)(=O)NC(C)(C)C)cc3s2)c1` it was 1.26%.

Consider `CC(=O)C1=C(C)NC(C)=C(C(C)=O)C1c1cn(-c2ccccc2)nc1-c1cccs1`, for which the activity change, negative = inhibition is -18.3%.

On to `CCN(CC)CCCNC(=O)c1ccc2c(=O)n(Cc3ccc4c(c3)OCO4)c(=S)[nH]c2c1`, for which the activity change, negative = inhibition was -14.7%.

As for `Cc1cc2c(cc3c(SCc4cccc(Cl)c4)nnc(C)n32)o1`, the activity change, negative = inhibition was -4.3%. For `COc1ccc(OCC(O)CNCCNc2nccc(C(F)(F)F)n2)cc1` (centres undefined), the activity change, negative = inhibition was 6.63%. In the case of `O=C(COC(=O)c1ccccn1)NNC(=O)c1ccc([N+](=O)[O-])cc1`, the activity change, negative = inhibition is -74.5% (active). For `COc1ccc(-c2csc(Nc3cccc(C)n3)n2)cc1OC`, the activity change, negative = inhibition was -15.8%. Regarding `CCOC(=O)c1c(C)oc2nc(C)nc(N3CCN(c4ccc(OC)cc4)CC3)c12`, the activity change, negative = inhibition is -3.52%. In the case of `CC(C)OC(=O)c1ccc(NCc2cc(O)ccc2O)cc1Cl` it was -85.7% (active); in that of `COCc1c(C(=O)N/N=C\c2cccnc2)nnn1-c1nonc1N`, -21.1%. In the case of `NCC[C@H](O)C(=O)N[C@@H]1C[C@H](N)[C@@H](O[C@H]2O[C@H](CN)[C@@H](O)[C@H](O)[C@@H]2O)[C@H](O)[C@@H]1O[C@H]1O[C@H](CO)[C@@H](O)[C@H](N)[C@@H]1O` it was -6.65%; in that of `COc1ccc(CNC(=O)CSCc2nc(-c3ccccc3F)oc2C)cc1`, -25.8%. In the case of `C=CS(=O)c1sc(Cl)c(N2CCOCC2)c1[N+](=O)[O-]` (centres undefined) it was -60.3% (active); in that of `CN1CCc2ccccc2C1Cc1ccccc1NC(=O)c1sc2ccccc2c1Cl` (centres undefined), 5.13%. On to `CCS(=O)(=O)c1ncc(N(Cc2ccc(F)cc2)Cc2ccco2)c(C(=O)Nc2cc(C)ccc2C)n1`, for which the activity change, negative = inhibition is -11.8%.

Turning to `CCCS(=O)(=O)c1c(Nc2ccccc2C)sc(C(=O)c2ccccc2)c1N`, the activity change, negative = inhibition was -38.6%. In the case of `O=[N+]([O-])/C=C/c1ccc2c(ccn2Cc2ccccc2)c1` it was -93.7% (active). Consider `Cc1cccc(N2CCN(C(=O)C3CCN(S(=O)(=O)c4cnc[nH]4)CC3)CC2)c1C`, for which the activity change, negative = inhibition was -5.38%. As for `Cc1ccc(-c2cnc(NCc3ccc(C(C)C)cc3)n2C)cc1`, the activity change, negative = inhibition is -10.2%.

In the case of `Cc1sc(C2C(C#N)=C(N)N(c3cccc(Cl)c3)C3=C2C(=O)CCC3)cc1CN1CCOCC1` (centres undefined), the activity change, negative = inhibition was -18.6%. In the case of `CC(C)S(=O)(=O)c1oc(-c2ccc(F)cc2)nc1S(=O)(=O)c1ccc(F)cc1` it was -89.7% (active); in that of `O=C(CN1CCN(c2ccc(Cl)cc2)CC1)c1ccccc1`, 6.85%.
